Laboratory results as given in PubChem BioAssay AID1159580 (chemical genetic matrix, 2015).
The whole screen tested about 5,500 compounds, of which about 2,000 (36%) were called active. Roughly 18% stayed inconclusive and do not appear here. No stated cut-off is given here; in the data, active means normalized growth mostly below about 0.91 (no sharp cut-off); inconclusive means no clear call, values can overlap the other calls; inactive means mostly above about 0.92. This is one part of the list.

Assay: chemical genetic growth profiling, strain panel (AID 1159580);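 further: tested at 20 µM; growth read once vehicle control cultures reached saturation at 30 °C; 1 = growth at the plate median or of vehicle wells; lower values mean less growth of the strain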
Settings: growth OD

Measured: normalized growth

C1CNCCN1
inactive: S. cerevisiae deletion strains, locus YJR066W, strain TOR1, active compounds read low 0.957 | S. cerevisiae deletion strains, locus YJR075W, strain HOC1, active compounds read low 1.02 | S. cerevisiae deletion strains, locus YKL009W, strain mrt4, active compounds read low 0.989 | S. cerevisiae deletion strains, locus YKL068W, active compounds read low 0.999 | S. cerevisiae deletion strains, locus YKL085W, strain MDH1 (second series), active compounds read low 1.01 | S. cerevisiae deletion strains, locus YKL085W, strain MDH1, active compounds read low 1.01 | S. cerevisiae deletion strains, locus YKL160W, strain elf1, active compounds read low 1.02 | S. cerevisiae deletion strains, locus YKL190W, strain CNB1, active compounds read low 1 | S. cerevisiae deletion strains, locus YKR001C, strain vps1, active compounds read low 1 | S. cerevisiae deletion strains, locus YKR026C, strain gcn3, active compounds read low 1.01 | S. cerevisiae deletion strains, locus YKR091W, strain srl3, active compounds read low 1.01 | S. cerevisiae deletion strains, locus YLL001W, strain dnm1, active compounds read low 1.02 | S. cerevisiae deletion strains, locus YLL026W, active compounds read low 1.01 | S. cerevisiae deletion strains, locus YLL041C, strain sdh2, active compounds read low 1.02 | S. cerevisiae deletion strains, locus YLR027C, strain aat2, active compounds read low 1.01 | S. cerevisiae deletion strains, locus YLR039C, strain RIC1, active compounds read low 1.01 | S. cerevisiae deletion strains, locus YLR058C, strain SHM2, active compounds read low 1.01 | S. cerevisiae deletion strains, locus YLR102C, strain apc9, active compounds read low 0.994 | S. cerevisiae deletion strains, locus YLR113W, strain HOG1, active compounds read low 1.02 | S. cerevisiae deletion strains, locus YLR221C, strain rsa3, active compounds read low 1.01 | S. cerevisiae deletion strains, locus YLR258W, strain gsy2, active compounds read low 1.01 | S. cerevisiae deletion strains, locus YLR262C, strain YPT6 (second series), active compounds read low 1.03 | S. cerevisiae deletion strains, locus YLR262C, strain YPT6, active compounds read low 1.02 | S. cerevisiae deletion strains, locus YLR268W, strain sec22, active compounds read low 0.987 | S. cerevisiae deletion strains, locus YLR320W, strain mms22, active compounds read low 1.02 | S. cerevisiae deletion strains, locus YLR330W, strain CHS5, active compounds read low 1.01 | S. cerevisiae deletion strains, locus YLR342W, strain FKS1 (second series), active compounds read low 1.02 | S. cerevisiae deletion strains, locus YLR342W, strain FKS1, active compounds read low 1.02 | S. cerevisiae deletion strains, locus YLR357W, strain rsc2, active compounds read low 1.02 | S. cerevisiae deletion strains, locus YLR370C, strain arc18, active compounds read low 1.02 | S. cerevisiae deletion strains, locus YLR371W, strain rom2, active compounds read low 0.997 | S. cerevisiae deletion strains, locus YLR384C, strain iki3, active compounds read low 1.01 | S. cerevisiae deletion strains, locus YLR418C, strain cdc73, active compounds read low 0.994 | S. cerevisiae deletion strains, locus YML016C, strain PPZ1, active compounds read low 1.02 | S. cerevisiae deletion strains, locus YML032C, strain rad52, active compounds read low 0.989 | S. cerevisiae deletion strains, locus YML120C, strain ndi1, active compounds read low 1 | S. cerevisiae deletion strains, locus YML124C, strain tub3, active compounds read low 0.999 | S. cerevisiae deletion strains, locus YMR058W, strain fet3, active compounds read low 1.02 | S. cerevisiae deletion strains, locus YMR078C, strain ctf18, active compounds read low 1 | S. cerevisiae deletion strains, locus YMR125W, strain sto1, active compounds read low 1.03 | S. cerevisiae deletion strains, locus YMR129W, active compounds read low 1.01 | S. cerevisiae deletion strains, locus YMR205C, strain PFK2, active compounds read low 1.03 | S. cerevisiae deletion strains, locus YMR223W, strain ubp8, active compounds read low 0.987 | S. cerevisiae deletion strains, locus YMR231W, strain pep5, active compounds read low 1.02 | S. cerevisiae deletion strains, locus YMR263W, strain SAP30, active compounds read low 1.01 | S. cerevisiae deletion strains, locus YMR307W, strain GAS1, active compounds read low 1.04 | S. cerevisiae deletion strains, locus YNL067W, strain RPL9B, active compounds read low 1.02 | S. cerevisiae deletion strains, locus YNL071W, strain lat1, active compounds read low 1.01 | S. cerevisiae deletion strains, locus YNL128W, strain TEP1, active compounds read low 1.01 | S. cerevisiae deletion strains, locus YNL153C, strain GIM3, active compounds read low 1.02 | S. cerevisiae deletion strains, locus YNL183C, strain NPR1, active compounds read low 0.975 | S. cerevisiae deletion strains, locus YNL209W, strain ssb2, active compounds read low 1.02 | S. cerevisiae deletion strains, locus YNL233W, strain BNI4, active compounds read low 1.01 | S. cerevisiae deletion strains, locus YNL248C, strain rpa49, active compounds read low 1.01 | S. cerevisiae deletion strains, locus YNL250W, strain rad50, active compounds read low 0.993 | S. cerevisiae deletion strains, locus YNL271C, strain bni1, active compounds read low 1 | S. cerevisiae deletion strains, locus YNL298W, strain CLA4, active compounds read low 0.985 | S. cerevisiae deletion strains, locus YNL307C, strain MCK1, active compounds read low 0.996 | S. cerevisiae deletion strains, locus YNL322C, strain KRE1 (second series), active compounds read low 1.02 | S. cerevisiae deletion strains, locus YNL322C, strain KRE1, active compounds read low 1.01 | S. cerevisiae deletion strains, locus YNR049C, strain mso1, active compounds read low 1.01 | S. cerevisiae deletion strains, locus YNR052C, strain pop2, active compounds read low 1.01 | S. cerevisiae deletion strains, locus YOL006C, strain TOP1, active compounds read low 1.06 | S. cerevisiae deletion strains, locus YOL012C, strain htz1 1.02 | S. cerevisiae deletion strains, locus YOL147C, strain pex11, active compounds read low 0.985 | S. cerevisiae deletion strains, locus YOR001W, strain rrp6, active compounds read low 1.01 | S. cerevisiae deletion strains, locus YOR061W, strain CKA2, active compounds read low 1.01 | S. cerevisiae deletion strains, locus YOR069W, strain VPS5, active compounds read low 1 | S. cerevisiae deletion strains, locus YOR070C, strain gyp1, active compounds read low 1.03 | S. cerevisiae deletion strains, locus YOR080W, strain dia2, active compounds read low 1.02 | S. cerevisiae deletion strains, locus YOR083W, strain WHI5, active compounds read low 1.02 | S. cerevisiae deletion strains, locus YOR106W, strain vam3, active compounds read low 1.02 | S. cerevisiae deletion strains, locus YOR136W, strain idh2, active compounds read low 0.99 | S. cerevisiae deletion strains, locus YOR144C, strain elg1, active compounds read low 1 | S. cerevisiae deletion strains, locus YOR184W, strain ser1, active compounds read low 0.981 | S. cerevisiae deletion strains, locus YOR231W, strain MKK1, active compounds read low 1.01 | S. cerevisiae deletion strains, locus YOR265W, strain rbl2, active compounds read low 1.01 | S. cerevisiae deletion strains, locus YOR270C, strain vph1, active compounds read low 1.01 | S. cerevisiae deletion strains, locus YOR290C, strain snf2, active compounds read low 0.996 | S. cerevisiae deletion strains, locus YOR316C, strain cot1, active compounds read low 0.997 | S. cerevisiae deletion strains, locus YPL051W, strain arl3, active compounds read low 1.01 | S. cerevisiae deletion strains, locus YPL055C, strain LGE1, active compounds read low 1.03 | S. cerevisiae deletion strains, locus YPL078C, strain atp4, active compounds read low 1.01 | S. cerevisiae deletion strains, locus YPL106C, strain sse1, active compounds read low 1.01 | S. cerevisiae deletion strains, locus YPL240C, strain hsp82, active compounds read low 1.03 | S. cerevisiae deletion strains, locus YPL256C, strain CLN2, active compounds read low 0.996 | S. cerevisiae deletion strains, locus YPR119W, strain clb2, active compounds read low 0.985 | S. cerevisiae deletion strains, locus YPR141C, strain kar3, active compounds read low 0.992 | S. cerevisiae deletion strains, locus YPR163C, strain tif3, active compounds read low 0.997 | S. cerevisiae deletion strains, locus YPR167C, strain met16, active compounds read low 0.985 | S. cerevisiae deletion strains, strain wtn01, active compounds read low 0.993 | S. cerevisiae strains, strain wild type, active compounds read low 0.999
